From PubChem BioAssay (EPA / NIEHS)
Results filed as inconclusive are left out. Calls of active or inactive are those of the source. The calls were made as follows, unless noted: active = hit-call score of the fitted dose curve at least 0.9, where 1 is the maximum; inactive = score below 0.9.

Experiments:
[1] = CCTE_Shafer_MEA_dev_firing_rate_mean: CCTE's Neural Network Formation Assay for Mean Firing Rate, Shafer Lab (AID 2284031);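 also: curve fitted for loss of firing so AC50 reflects decreased mean firing rate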
In short: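 Extracellular spike frequency, AUC over DIV 5–12 recordings, in rat cortical neuron MEA cultures dosed from plating; loss direction vs DMSO.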

[2] = CCTE_Shafer_MEA_dev_active_electrodes_number: CCTE's Neural Network Formation Assay for Number of Active Electrodes, Shafer Lab (AID 2284040; active = hit-call score of the fitted dose curve at least 0.9, where 1 is the maximum;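 also: potency for loss of active electrodes versus DMSO so lower counts are hits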)
In short: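 Developing rat cortical networks on MEAs, exposed DIV 0–12. Value is the AUC of active-electrode counts (≥5 spikes/min) from days 5, 7, 9, 12, relative to DMSO.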

[3] = CCTE_Shafer_MEA_dev_burst_rate: CCTE's Neural Network Formation Assay for Burst Rate, Shafer Lab (AID 2284042);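 also: potency for loss of burst rate below DMSO control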
In short: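 Primary rat cortical neurons on PEI-coated 48-well MEA plates (laminin added with cells at plating) (16 electrodes/well), exposed from plating to day 12, dosing renewed at DIV 5 and 9. Burst rate averaged over active electrodes, recorded DIV 5, 7, 9, 12, summarized as AUC; loss versus DMSO.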

[4] = CCTE_Shafer_MEA_dev_bursting_electrodes_number: CCTE's Neural Network Formation Assay for Number of Bursting Electrodes, Shafer Lab (AID 2284043; active = hit-call score of the fitted dose curve at least 0.9, where 1 is the maximum;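 also: potency is for loss of bursting electrodes relative to DMSO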)
In short: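 Rat cortical primary neurons, 48-well MEA, 16 electrodes/well; dosing DIV 0–12, re-dosed with full media change DIV 5, 9. Recordings DIV 5/7/9/12, AxIS adaptive spike detector; bursting electrode = ≥1 burst/2 min. AUC across days; loss of signal vs DMSO.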

[5] = CCTE_Shafer_MEA_dev_burst_duration_mean: CCTE's Neural Network Formation Assay for Mean Burst Duration, Shafer Lab (AID 2284045);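 also: curve fitted for loss meaning shorter burst duration than DMSO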
In short: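 Rat cortical cultures, 1.5 x 10^5 cells/well with laminin drop; continuous dosing days 0–12, media plus treatment refreshed DIV 5, 9. AxIS adaptive spike detection; mean single-electrode burst duration, AUC over four recordings, negative direction vs DMSO.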

[6] = CCTE_Shafer_MEA_dev_inter_network_spike_interval_mean: CCTE's Neural Network Formation Assay for Mean Inter-network Spike Interval, Shafer Lab (AID 2284047)
In short: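 Primary rat cortical neurons on 16-electrode MEA wells, exposed from plating day 0 through DIV 12, compound renewed at DIV 5 and 9 media changes. Mean interval between network-spike peaks recorded DIV 5, 7, 9, 12; collapsed as trapezoidal AUC, fitted downward versus DMSO.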

[7] = CCTE_Shafer_MEA_dev_network_spike_number: CCTE's Neural Network Formation Assay for Number of Network Spikes, Shafer Lab (AID 2284048);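 also: synchronized bursts across electrodes counted on days 5 7 9 12 and integrated as AUC; fit as a loss of signal meaning fewer network spikes than DMSO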
In short: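 Rat cortical primary cultures on 48-well MEA (16 electrodes/well); continuous exposure DIV 0–12, full medium and treatment exchange DIV 5, 9. Readout: network spike count, AxIS adaptive detection, recordings DIV 5/7/9/12 collapsed to AUC; loss-of-signal fit, DMSO baseline.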

[8] = CCTE_Shafer_MEA_dev_network_spike_peak: CCTE's Neural Network Formation Assay for Mean Number of Electrodes in Network Spike, Shafer Lab (AID 2284049);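 also: fitted for loss of signal meaning fewer electrodes in network spikes than DMSO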
In short: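 Network-spike peak electrode count from recordings on days 5, 7, 9 and 12 was combined as trapezoidal area under the curve. Rat cortical cultures were treated continuously from plating, with compound renewed at each feed (DIV 5, 9); fits versus DMSO.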

[9] = CCTE_Shafer_MEA_dev_spike_duration_mean: CCTE's Neural Network Formation Assay for Mean Spike Duration, Shafer Lab (AID 2284051);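 also: mean network spike duration pooled as area under curve over DIV 5 to 12 recordings; potency for a decrease in mean network spike duration versus DMSO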
In short: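 Primary rat cortical neurons on 16-electrode MEA wells (PEI-coated, laminin in plating drop), exposed from plating through DIV 12 with compound renewed at DIV 5 and 9. Mean network-spike duration recorded DIV 5, 7, 9, 12; trapezoidal AUC across days, DMSO baseline.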

[10] = CCTE_Shafer_MEA_dev_network_spike_duration_std: CCTE's Neural Network Formation Assay for Standard Deviation of Network Spike Duration, Shafer Lab (AID 2284052);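 also: area under curve of spike duration SD across recording days 5 to 12; hits are decreases in network spike duration SD versus DMSO vehicle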
In short: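 Primary rat cortical neurons on PEI-coated 16-electrode MEA wells, exposed from plating day 0 through day 12 with compound renewed at DIV 5 and 9. Network spike duration SD recorded on days 5, 7, 9, 12, collapsed as trapezoidal AUC; loss-of-signal fit versus DMSO.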

[11] = CCTE_Shafer_MEA_dev_per_network_spike_spike_number_mean: CCTE's Neural Network Formation Assay for Mean Number of Spikes in a Network Spike, Shafer Lab (AID 2284053);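 also: fitted as decrease in spikes per network spike relative to DMSO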
In short: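 Primary rat cortical neurons on 48-well, 16-electrode MEA plates were exposed from plating to DIV 12, with dosing renewed on DIV 5 and 9. Spikes per network spike (0.05 s peak window) were recorded on DIV 5, 7, 9 and 12 and collapsed as trapezoidal AUC versus DMSO.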

[12] = CCTE_Shafer_MEA_dev_per_network_spike_spike_percent: CCTE's Neural Network Formation Assay for Percent of Spikes in a Network Spike, Shafer Lab (AID 2284054)
In short: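 Read-out: percent of spikes falling in a 0.05 s window at network-spike peak, from spontaneous MEA recordings on days 5, 7, 9 and 12; trapezoidal AUC; loss of signal versus DMSO. Rat cortical cultures, compound present throughout.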

[13] = CCTE_Shafer_MEA_dev_LDH: CCTE's Lactate Dehydrogenase Assay for Cytotoxicity in the Neural Network Formation Assay, Shafer Lab (AID 2284068; active = hit-call score of the fitted dose curve at least 0.9, where 1 is the maximum;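 also: exposure for twelve days from plating with re-dosing on DIV 5 and 9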)
In short: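 Primary rat cortical neurons were plated on PEI/laminin MEA plates and exposed from day 0 for twelve days, with compound renewed at DIV 5 and 9. Cytotoxicity was determined by spectrophotometric LDH assay relative to DMSO.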

[14] = CCTE_Shafer_MEA_dev_AB: CCTE's Alamar Blue Assay for Cytotoxicity in the Neural Network Formation Assay, Shafer Lab (AID 2284083; active = hit-call score of the fitted dose curve at least 0.9, where 1 is the maximum;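 also: twelve days of exposure from plating with re-dosing on DIV 5 and 9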)
In short: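 Primary rat cortical neurons on PEI-coated 48-well MEA plates, 1.5 x 10^5 cells/well in laminin drop; compound exposure from day 0 of plating for twelve days, renewed at medium changes on DIV 5 and 9. Viability read as resazurin reduction by fluorescence, relative to DMSO.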

[15] = CCTE_Shafer_MEA_dev_mutual_information_norm: CCTE's Neural Network Formation Assay for Mutual Information Normalization, Shafer Lab (AID 2284091);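 also: mutual information between electrodes summarised as area under curve across four recording days; potency is for a decrease in mutual information relative to DMSO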
In short: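 Neurons from rat cortex were seeded at 1.5 x 10^5 cells/well onto PEI-coated MEAs in a laminin drop, then exposed to compound from day 0 for twelve days. Network recordings on four days gave mutual information, summarised by AUC relative to DMSO.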

[16] = CCTE_Shafer_MEA_dev_correlation_coefficient_mean: CCTE's Neural Network Formation Assay for Mean Correlation Coefficient, Shafer Lab (AID 2284093);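 also: well mean pairwise spike train correlation integrated as AUC over recording days 5 to 12; potency fitted for loss of correlation relative to DMSO vehicle wells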
In short: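 Spontaneous activity recorded on days 5, 7, 9 and 12 post-plating; pairwise spike correlations are averaged across active electrodes and collapsed to an area-under-curve. Rat cortical cultures are dosed from plating through 12 days, with compound renewed at media changes.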

[17] = UKN2_HCS_IMR90_neural_migration: University of Konstanz (UKN) Leist Lab Neural Crest Cell Migration Assay in human induced IMR90 Pluripotent Stem Cells (UKN2) (AID 2284204); conditions: actives raise or lower the signal
In short: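 Stopper-exclusion migration (cMINC), human iPSC-derived neural crest cells; N2-S + EGF/FGF; compound added 24 h post-stopper removal, 24 h exposure. Readout: calcein-AM/Hoechst 30 min, HCS fluorescence imaging; bidirectional fitting, DMSO baseline.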

[18] = IUF_NPC1b_proliferation_BrdU_72hr: Leibniz Research Institute for Environmental Medicine (IUF) 72-hour Neural Progenitor Cell Bromodeoxyuridine (BrdU) Proliferation Assay (NPC1b) (AID 2284207)
In short: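 Luminescent BrdU ELISA measured DNA synthesis during the last 16 h of a 72 h exposure of primary human neural progenitor spheres grown with EGF and FGF. Signal was fitted relative to DMSO controls.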

[19] = IUF_NPC1a_proliferation_area_72hr: Leibniz Research Institute for Environmental Medicine (IUF) 72-hour Neural Progenitor Cell Proliferation Area Assay (NPC1a) (AID 2284208)
In short: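 Proliferation read as increase in sphere area by phase-contrast imaging over 72 h continuous compound exposure (no renewal) of hNPC spheres grown with EGF/FGF at 37C, 5% CO2. Growth-factor withdrawal served as positive control; DMSO as baseline.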

[20] = IUF_NPC1_viability_72hr: Viability Assessment at 72 hours in the Leibniz Research Institute for Environmental Medicine (IUF) Neural Progenitor Cell Proliferation Assay (NPC1) (AID 2284209)
In short: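 Three-day continuous exposure of human neural progenitor spheres under EGF/FGF-driven proliferation; cell viability scored by alamar blue signal versus DMSO.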

[21] = CCTE_Mundy_HCI_Cortical_Synap_Neur_Matur_NeuriteSpotCountPerNeuriteLength: CCTE's Synaptogenesis and Neurite Maturation Assay in rat cortical cells for Neurite Spot Count per Neurite Length, Mundy Lab (AID 2284210)
In short: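 Read-out: synaptophysin puncta counted along MAP2-stained neurites, normalised to neurite length, by automated high-content imaging. Rat cortical cells; AraC DIV 5; chemical dosing DIV 7; termination DIV 12. DMSO baseline.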

[22] = CCTE_Mundy_HCI_Cortical_Synap_Neur_Matur_BPCount: CCTE's Synaptogenesis and Neurite Maturation Assay in rat cortical cells for Branch Point Count, Mundy Lab (AID 2284211)
In short: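 In this multiplexed morphology assay, cortical cells from rat receive chemicals at DIV 7 and are fixed at DIV 12, then immunostained and imaged; branch points are counted, with DMSO as baseline.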

For CCOP(=O)(OCC)OC(Cl)C(Cl)(Cl)Cl (configuration not stated), which AC50 [1] is on record?
The AC50 was 1640 nM (active).

What about the AC50 [2] of the same compound?
Its AC50 is 2520 nM (active).

And the AC50 [3]?
Its AC50 is 945 nM (active).

What about the AC50 [4] of the same compound?
Its AC50 is 1100 nM (active).

And the AC50 [5]?
The AC50 was 1220 nM (active).

And the outcome [6]?
Its outcome is “inactive”.

What about the AC50 [7] of the same compound?
The AC50 was 833 nM (active).

What about the AC50 [8] of the same compound?
Its AC50 is 2290 nM (active).

What about the AC50 [9] of the same compound?
The AC50 was 1390 nM (active).

What about the AC50 [10] of the same compound?
The AC50 was 602 nM (active).

What about the AC50 [11] of the same compound?
The AC50 was 1920 nM (active).

What about the AC50 [12] of the same compound?
The AC50 was 2250 nM (active).

And the AC50 [13]?
The AC50 was 825 nM (active).

And the AC50 [14]?
Its AC50 is 2240 nM (active).

And the AC50 [15]?
The AC50 was 797 nM (active).

And the AC50 [16]?
The AC50 was 1130 nM (active).

What about the outcome [17] of the same compound?
The outcome was “inactive”.

What about the outcome [18] of the same compound?
The outcome was “inactive”.

And the outcome [19]?
The outcome was “inactive”.

And the outcome [20]?
Its outcome is “inactive”.

What about the AC50 [21] of the same compound?
Its AC50 is 49600 nM (active).

And the AC50 [22]?
The AC50 was 79500 nM (active).
